# Screens deposited in PubChem by National Center for Advancing Translational Sciences (NCATS).
# Only some compounds are listed: those with a hit (about 2.3% of all), similar ones and a draw of the others.
# FUS suppressor = qHTS for Suppressors of FUS Proteinopathy: Primary screen using FUS-linked yeast assay. Potency, µM (titrated, usually from 76.6 µM), hits mostly activators. actives 0.24% (n = 390,000). S. cerevisiae FUS-expressing, growth rescue, OD600, 24 h;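 further: plate controls were DMSO vehicle for no effect and reference control for full effect; nearly all actives have a fitted effect of over 55% in size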
#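 Absorbance at 600 nm, taken 24hr after compound addition, measured rescue of FUS-yeast growth at 30C. Induction used 2% galactose with seeding at OD 0.005. Controls: CP55940 from 92uM final, DMSO only.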
# TDP43 rescue = qHTS of TDP-43 Inhibitors; TDP-43 expressing yeast growth rescue, BacTiter-Glo, 24 h; Potency, µM (series often up to 46.1 µM), for the others: at the top dose growth rescue (activation), usual class: activators; actives 1.8% (n = 410,000); AID 652104, 2013; further: % of control where 0% means no effect; nearly all actives have a fitted effect of over 50% in size
#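 Galactose-induced TDP-43 yeast, OD600=0.02, compound pinned; 24 hr, 30 deg C; BacTiter-Glo luminescence for growth. Inhibitors of TDP-43 toxicity read as activators.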
# uPA surface inh = qHTS for Inhibitors of Cell Surface uPA Generation. Potency, µM (highest dose often 38.3 µM), for inactives: top-dose activity change, negative = inhibition, most hits filed as inhibitors. actives 0.31% (n = 330,000). AID 540303, 2011. cell surface uPA generation assay, qHTS; active means well fitted inhibition curve with a large enough effect; inconclusive means small, poorly fitted or top-dose-only effect; inactive means no such curve, though single readings can be large or run the other way; tested in mouse RAW 264.7 cells; further: on the % scale 0 is the no-effect control and ±100 the full control effect; nearly all actives have a fitted effect of over 55% in size
# Abeta rescue = qHTS for compounds that reverse cellular toxicity of Amyloid beta (A-beta) peptide in yeast: Primary Screen. yeast expressing A-beta42, growth rescue, OD600, 48 h; response scale: 0% DMSO, 100% iron-clioquinol control. Potency, µM (series often up to 46.1 µM), actives largely listed as activators. actives 0.063% (n = 410,000). AID 1347071, 2019; further: nearly all actives have a fitted effect of over 55% in size
#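 Yeast A-beta toxicity model in growth medium with pinned compounds, 48 h at 30 C; growth read as absorbance at 600 nm. Normalized to FeCl3/clioquinol equimolar mix (positive) and DMSO (negative).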
# BCR signal inh = qHTS Assay to Find Inhibitors of Chronic Active B-Cell Receptor Signaling | actives 0.05% (n = 340,000) | Potency, µM (series often up to 46.1 µM), inactives show at the top dose activity change, negative = inhibition, most hits filed as inhibitors | ABC-DLBCL IkBa-CBG/CBR reporter, luminescence ratio, 4 h; active means well fitted inhibition curve with a large enough effect in the signal ratio, with a control signal flat, not every such curve was filed as active; inconclusive means small, poorly fitted or top-dose-only effect, or effect the other way, or a change in a side signal; the % refers to the signal ratio;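 further: plate controls were basal doxycycline-induced cells for no effect and cells given 10 µM MG132 for full effect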
#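 Doxycycline induced both beetle luciferases in TMD8 lymphoma cells; IKK-driven degradation limits the IkappaBalpha-fused green signal, while red luminescence normalises for cell number and nonspecific effects. Compounds tested up to 46 uM, 4 hrs.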
# aSyn yeast inh = qHTS of alpha-syn Inhibitors | Yeast expressing alpha-synuclein, growth rescue, BacTiter-Glo, 24 h | Potency, µM (highest dose often 46.1 µM), inactives show at the top dose growth rescue (activation), hits mostly activators | actives 0.14% (n = 370,000) | AID 652106, 2013; further: % of control where 0% means no effect; nearly all actives have a fitted effect of over 65% in size
#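 Galactose-induced alpha-syn yeast (OD600=0.02, raffinose-pregrown) + pinned cpd, 24 hr, 30 deg C; growth by BacTiter-Glo luminescence. Growth restoration scores as activation.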
# * = called active by the depositor; i = inactive; ? = inconclusive; nt = not tested or not shown; [ ] = another dose, or the depositor's remark. Unless noted, the call rests on the fitted dose curve; in most records, active means well fitted curve in the direction sought with a large enough effect; inconclusive means small, poorly fitted or top-dose-only effect, or another doubt; inactive means no such curve, though single readings can be large; an effect the other way counts as inactive or inconclusive. Potency means the concentration at half of the fitted maximal effect.
SMILES,FUS suppressor,TDP43 rescue,uPA surface inh,Abeta rescue,BCR signal inh,aSyn yeast inh
O=S(=O)(c1ccc(F)cc1)c1snnc1-c1ccccc1,i,14µM*,-14%,i,?,-6%
OC[C@@H]1[C@@H](c2ccccc2)C(c2cccc(Cl)c2)=NN1c1ccccc1,?,-80%,-9%,i,?,-69%
COCCCN=C1NN=C(c2cc(C)n(-c3ccccc3F)c2C)CS1,?,-6%,6.3µM*,i,-18%,-9%
COc1cc(C(=O)Nc2ccc(Oc3ncnc4sc(-c5ccccc5)cc34)cc2)cc(OC)c1OC,nt,?,0%,i,-5%,-11%
Cc1cnc(NC(=O)c2cc3c(C)nn(Cc4ccccc4Cl)c3s2)s1,i,21%,-2%,i,-1%,1%
O=C(O)CC1(CC(=O)Nc2ccc(Oc3cccc(C(F)(F)F)c3)nc2)CCCC1,i,12%,-1%,i,?,4%
CN(CC1CCCO1)S(=O)(=O)c1ccc(C(=O)Nc2nc(-c3ccccn3)cs2)cc1 (stereo unspecified),i,-5%,4µM*,i,1%,?
Cc1cccc(C)c1NC(=O)C1C(c2ccc3c(c2)OCO3)=Nc2ccccc2N1C(=O)c1ccccc1 (stereo unspecified),i,?,nt,i,nt,3%
COc1ccc([N+](=O)[O-])cc1NC(=O)C(C)OC(=O)C1CCCC1 (stereo unspecified),i,27%,-3%,i,0%,-3%
O=C(Nc1ccc(Cl)c(C(F)(F)F)c1)C(=O)N1CCCCC1,nt,18µM*,2%,i,?,10%
COc1ccc(O)c(/C=N/n2c(-c3ccco3)csc2=Nc2cccnc2)c1,nt,14%,4%,i,7%,-8%
Cc1ccc(-c2ccc(/C=C(\C#N)C(N)=S)n2C)cc1,i,0%,5%,i,?,-5%
Cc1c(C)n(C)c2ccc(C(=O)N3CCN(c4ccccc4)CC3)cc12,i,16µM*,-11%,i,1%,7%
O=C(NC1CC1)c1ccc2snnc2c1,i,-13%,2%,i,1%,-2%
COc1cccc(Nc2nc(-c3sc(C)nc3C)cs2)c1,i,?,8%,i,?,-23%
O=c1oc2cc(Br)ccc2n1CSC1=NCCS1,i,13µM*,-8%,i,-5%,-8%
CCc1ccc([C@H]2C(C(=O)O)=C[C@@H](C(C)(C)C)N2S(=O)(=O)c2ccc(C)cc2)cc1,i,14µM*,-21%,i,-2%,-14%
CSc1ccc(/C=C/C(=O)OCC(=O)NC(C)C)cc1,i,?,6%,i,-15%,-4%
CC(=O)c1cccc(NC(=O)C2CCCN2S(=O)(=O)c2ccccc2C(F)(F)F)c1 (stereo unspecified),i,13%,nt,i,nt,-6%
COc1cccc(-c2nn(-c3ccc(C)cc3)cc2C(=O)N(C)CC(=O)Nc2cccc(F)c2)c1,nt,22µM*,2%,i,?,1%
COc1ccc(C(=O)NCc2cc(C)nc3ccccc23)cc1,i,-3%,7.1µM*,i,?,0%
Cc1ccc(-c2ccc(=O)n(CC(=O)NCCc3ccc(Cl)cc3)n2)cc1,i,22µM*,nt,i,-20%,nt
Cc1ccc(NC(=O)Cn2c(=O)n(Cc3ccco3)c(=O)c3ccccc32)c(C)c1,?,?,10%,i,-1%,-1%
CN(C)S(=O)(=O)c1ccc(NC(=O)c2ccc3ncsc3c2)cc1,i,-2%,0%,i,?,18%
COc1ccc(C2Nc3cccc(O)c3C(=O)N2Cc2ccccc2)cc1COc1ccc(NC(C)=O)cc1 (stereo unspecified),11µM*,nt,nt,i,nt,nt
SMILES,FUS suppressor,TDP43 rescue,uPA surface inh,Abeta rescue,BCR signal inh,aSyn yeast inh
CCc1ccc2oc(-c3cc(N=Cc4cccc(OC)c4O)ccc3O)nc2c1,i,16µM*,-6%,i,0%,0%
O=C1CSC2(C(=O)N(Cc3cccc(F)c3)c3ccccc32)N1c1cccc(C(F)(F)F)c1 (stereo unspecified),i,22µM*,nt,i,nt,?
Cc1ccc(C2=CC(c3ccccc3C)n3c(nc4ccccc43)N2)cc1 (stereo unspecified),i,10µM*,nt,i,?,nt
C[C@H]1C=CC(=O)O[C@H]1c1ccccc1,i,16%,2.5µM*,i,nt,-2%
Cc1ccc(-n2cnnn2)c2cccnc12,i,-4%,-9%,i,0%,-9%
Cc1noc(NS(=O)(=O)c2ccc(N3Cc4ccccc4C3=O)cc2)c1C,i,-6%,2%,i,-4%,-8%
O=C(Nc1ccccc1)N1CCCN(c2ccc(C(F)(F)F)cc2[N+](=O)[O-])CC1,i,18µM*,-3%,i,0%,14%
C/C(=C\C(=S)Nc1ccccc1)Nc1ccccc1,i,13µM*,-2%,i,?,-2%
Cc1cccc(-c2nc(CCNC(=O)COc3ccccc3)cs2)c1,i,35µM*,nt,i,nt,nt
Cc1nn(C)c(C(=O)Nc2ccn(Cc3c(F)c(F)cc(F)c3F)n2)c1[N+](=O)[O-],nt,7.9µM*,6%,i,17%,7%
Cc1cccc2c(=O)c(-c3ccc4c(c3)OCO4)c(NC(=O)c3ccco3)oc12,i,16µM*,22%,i,1%,2%
O/N=C/c1ccnc(SCc2ccc(Cl)cc2)n1,i,10µM*,-6%,i,1%,1%
Cc1ccc([C@@H]2CC=C(C(=O)O)[C@H](c3ccc(Br)cc3)N2S(=O)(=O)c2ccc(C)cc2)cc1,i,?,1%,i,?,-1%
O=C(CN1CCN(CC(=O)Nc2ccccc2F)CC1)Nc1ccc2c(c1)OCCO2,i,12%,-5%,i,?,-9%
Cc1nnc(C)n1/N=C/c1cc(Br)cc(Br)c1O,i,-33%,0%,i,3%,-4%
NC(=O)c1cc([N+](=O)[O-])ccc1NCc1ccc(C(=O)O)cc1,i,14%,3%,i,?,-1%
CC(=O)N1Cc2cc(C(=O)NCC(F)(F)F)nc(-c3cccc(-c4cc5ccccc5o4)c3)c2[C@@H]1CCO,i,1%,nt,i,nt,-1%
C[C@H](CO)N1C[C@H](C)[C@@H](CN(C)C(=O)Nc2ccc3c(c2)OCO3)Oc2ccc(NC(=O)Cc3ccccc3)cc2C1=O,i,1%,9%,i,-2%,8%
N#Cc1c(N)[nH]c2ccc(Sc3ccccc3)cc12,nt,22µM*,-8%,i,nt,-29%
C[C@H](NC(=O)OC(C)(C)C)C(=O)N/N=C/C1=Cc2ccccc2OC1,i,8%,7%,i,-8%,-4%
COC(=O)c1sccc1NC(=O)c1ccncc1,i,9%,-5%,i,?,-2%
